Laboratory results reported in the supplement of paper PMC11732987, “Enantioselective OTUD7B fragment discovery through chemoproteomics screening and high-throughput optimisation” (Communications Chemistry, 2025).

Legend:
Assay in all cases: log2 ratio of Biotin-Ahx-Ub-VS probe labelling (fragment/DMSO); higher = less target engagement (more negative = stronger competition), active = hit call of the paper (q ≤ 0.05, log2 ratio ≤ -1)
Conditions in all cases: compound concentration: 200 uM; treatment time: 3 h
USP34 = USP34 (UniProt Q70CQ2)
Sequence of USP34 (Q70CQ2 whole entry, the tested form may be a part): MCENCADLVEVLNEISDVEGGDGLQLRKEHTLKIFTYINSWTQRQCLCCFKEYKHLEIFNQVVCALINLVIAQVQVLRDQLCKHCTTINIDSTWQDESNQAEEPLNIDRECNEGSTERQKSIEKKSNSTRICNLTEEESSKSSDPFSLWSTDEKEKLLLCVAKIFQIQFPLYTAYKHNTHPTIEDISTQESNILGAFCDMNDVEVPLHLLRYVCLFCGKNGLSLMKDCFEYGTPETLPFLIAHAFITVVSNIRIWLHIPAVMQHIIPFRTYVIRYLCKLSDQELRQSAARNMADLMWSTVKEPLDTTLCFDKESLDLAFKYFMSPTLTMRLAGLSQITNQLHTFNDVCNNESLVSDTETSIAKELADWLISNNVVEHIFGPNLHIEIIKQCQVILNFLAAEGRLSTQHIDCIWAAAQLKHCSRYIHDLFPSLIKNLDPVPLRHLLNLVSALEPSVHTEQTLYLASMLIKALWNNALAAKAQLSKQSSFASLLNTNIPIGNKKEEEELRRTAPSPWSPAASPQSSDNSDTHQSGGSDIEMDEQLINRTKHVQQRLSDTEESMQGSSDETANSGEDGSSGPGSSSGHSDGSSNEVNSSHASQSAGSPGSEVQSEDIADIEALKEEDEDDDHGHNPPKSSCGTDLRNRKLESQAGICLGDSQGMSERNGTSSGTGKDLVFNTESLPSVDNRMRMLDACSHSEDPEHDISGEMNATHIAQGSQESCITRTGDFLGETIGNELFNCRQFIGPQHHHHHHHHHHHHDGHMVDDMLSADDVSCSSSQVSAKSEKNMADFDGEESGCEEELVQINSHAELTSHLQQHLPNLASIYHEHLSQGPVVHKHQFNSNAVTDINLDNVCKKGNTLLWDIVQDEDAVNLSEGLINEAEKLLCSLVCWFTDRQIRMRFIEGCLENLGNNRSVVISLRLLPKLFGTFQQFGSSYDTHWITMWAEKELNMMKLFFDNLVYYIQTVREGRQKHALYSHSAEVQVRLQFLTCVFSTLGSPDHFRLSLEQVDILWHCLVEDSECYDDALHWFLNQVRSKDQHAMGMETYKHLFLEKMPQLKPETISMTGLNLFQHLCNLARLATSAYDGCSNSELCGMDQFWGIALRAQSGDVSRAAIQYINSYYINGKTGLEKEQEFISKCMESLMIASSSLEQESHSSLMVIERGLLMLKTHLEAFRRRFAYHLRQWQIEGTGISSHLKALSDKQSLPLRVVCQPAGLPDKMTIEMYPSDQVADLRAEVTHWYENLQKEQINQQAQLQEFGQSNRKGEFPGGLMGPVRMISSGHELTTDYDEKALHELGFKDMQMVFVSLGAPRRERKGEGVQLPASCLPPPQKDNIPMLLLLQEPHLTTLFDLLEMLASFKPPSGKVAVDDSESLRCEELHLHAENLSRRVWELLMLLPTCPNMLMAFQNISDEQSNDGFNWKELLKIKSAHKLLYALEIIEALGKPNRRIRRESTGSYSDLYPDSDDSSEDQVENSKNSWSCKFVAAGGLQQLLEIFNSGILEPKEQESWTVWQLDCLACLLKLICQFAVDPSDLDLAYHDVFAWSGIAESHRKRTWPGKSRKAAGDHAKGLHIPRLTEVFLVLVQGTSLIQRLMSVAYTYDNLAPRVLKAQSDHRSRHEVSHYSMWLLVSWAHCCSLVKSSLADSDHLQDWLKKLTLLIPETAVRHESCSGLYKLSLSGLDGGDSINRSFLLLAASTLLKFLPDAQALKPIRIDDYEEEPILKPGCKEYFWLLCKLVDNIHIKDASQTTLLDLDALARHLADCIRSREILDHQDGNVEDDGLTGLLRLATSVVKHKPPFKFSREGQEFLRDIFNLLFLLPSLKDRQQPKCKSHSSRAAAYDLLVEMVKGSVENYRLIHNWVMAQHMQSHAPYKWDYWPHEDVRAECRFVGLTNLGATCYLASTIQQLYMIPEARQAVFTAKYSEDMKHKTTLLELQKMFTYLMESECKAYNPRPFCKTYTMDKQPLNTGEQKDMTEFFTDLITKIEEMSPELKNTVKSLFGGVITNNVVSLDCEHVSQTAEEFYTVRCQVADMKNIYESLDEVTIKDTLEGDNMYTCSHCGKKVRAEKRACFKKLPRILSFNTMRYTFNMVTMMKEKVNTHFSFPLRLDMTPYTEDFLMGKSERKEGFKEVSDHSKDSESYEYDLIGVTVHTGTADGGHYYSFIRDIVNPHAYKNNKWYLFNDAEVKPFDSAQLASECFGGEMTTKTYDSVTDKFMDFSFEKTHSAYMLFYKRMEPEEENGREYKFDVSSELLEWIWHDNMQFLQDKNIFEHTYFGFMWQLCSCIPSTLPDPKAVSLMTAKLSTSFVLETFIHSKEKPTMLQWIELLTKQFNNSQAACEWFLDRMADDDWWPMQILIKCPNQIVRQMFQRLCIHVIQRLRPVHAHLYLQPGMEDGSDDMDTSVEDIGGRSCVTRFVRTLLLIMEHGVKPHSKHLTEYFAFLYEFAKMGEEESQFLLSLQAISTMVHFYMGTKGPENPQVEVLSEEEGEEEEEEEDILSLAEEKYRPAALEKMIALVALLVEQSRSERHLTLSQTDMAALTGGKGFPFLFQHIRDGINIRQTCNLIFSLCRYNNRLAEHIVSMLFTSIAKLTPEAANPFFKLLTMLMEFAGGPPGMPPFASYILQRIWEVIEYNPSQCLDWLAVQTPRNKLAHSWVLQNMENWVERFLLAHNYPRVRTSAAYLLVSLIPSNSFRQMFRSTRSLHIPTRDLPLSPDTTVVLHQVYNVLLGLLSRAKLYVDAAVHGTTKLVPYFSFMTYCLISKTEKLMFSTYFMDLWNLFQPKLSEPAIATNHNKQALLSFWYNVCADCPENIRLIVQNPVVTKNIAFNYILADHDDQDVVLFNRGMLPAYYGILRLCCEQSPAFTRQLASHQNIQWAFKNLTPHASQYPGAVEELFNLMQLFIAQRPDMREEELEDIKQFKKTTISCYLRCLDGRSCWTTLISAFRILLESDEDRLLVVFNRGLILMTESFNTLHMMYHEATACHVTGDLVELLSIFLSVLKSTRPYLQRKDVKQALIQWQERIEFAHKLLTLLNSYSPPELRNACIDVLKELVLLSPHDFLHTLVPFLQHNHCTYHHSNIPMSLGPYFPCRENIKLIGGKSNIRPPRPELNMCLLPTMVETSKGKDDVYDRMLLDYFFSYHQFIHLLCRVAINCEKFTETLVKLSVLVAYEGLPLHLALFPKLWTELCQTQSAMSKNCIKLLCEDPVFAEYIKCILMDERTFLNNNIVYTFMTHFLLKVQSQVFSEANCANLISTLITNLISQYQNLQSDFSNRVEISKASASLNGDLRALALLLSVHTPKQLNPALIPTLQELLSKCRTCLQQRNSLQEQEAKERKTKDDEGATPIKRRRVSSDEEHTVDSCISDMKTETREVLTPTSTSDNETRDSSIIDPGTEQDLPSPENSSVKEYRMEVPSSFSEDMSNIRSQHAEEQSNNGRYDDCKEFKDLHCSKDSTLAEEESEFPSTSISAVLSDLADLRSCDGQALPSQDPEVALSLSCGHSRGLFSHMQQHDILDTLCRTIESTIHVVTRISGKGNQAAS
Method in brief: (§1)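 Average log2 ratios of fragment over vehicle were obtained by unpaired t-test from global-median-normalised Spectronaut label-free quantities. Proteins with ≥2 unique peptides were included. HEK293T lysate (495 µg per sample) was treated in triplicate with fragment at 200 µM or vehicle for 3 h, then with Biotin-Ahx-Ub-VS at 0.5 µM final for 1 h, and labelled DUBs were NeutrAvidin-enriched and run by diaPASEF LC-MS/MS.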

USP36 = biological target: T1, USP36 (UniProt Q9P275)
T1 sequence (whole entry): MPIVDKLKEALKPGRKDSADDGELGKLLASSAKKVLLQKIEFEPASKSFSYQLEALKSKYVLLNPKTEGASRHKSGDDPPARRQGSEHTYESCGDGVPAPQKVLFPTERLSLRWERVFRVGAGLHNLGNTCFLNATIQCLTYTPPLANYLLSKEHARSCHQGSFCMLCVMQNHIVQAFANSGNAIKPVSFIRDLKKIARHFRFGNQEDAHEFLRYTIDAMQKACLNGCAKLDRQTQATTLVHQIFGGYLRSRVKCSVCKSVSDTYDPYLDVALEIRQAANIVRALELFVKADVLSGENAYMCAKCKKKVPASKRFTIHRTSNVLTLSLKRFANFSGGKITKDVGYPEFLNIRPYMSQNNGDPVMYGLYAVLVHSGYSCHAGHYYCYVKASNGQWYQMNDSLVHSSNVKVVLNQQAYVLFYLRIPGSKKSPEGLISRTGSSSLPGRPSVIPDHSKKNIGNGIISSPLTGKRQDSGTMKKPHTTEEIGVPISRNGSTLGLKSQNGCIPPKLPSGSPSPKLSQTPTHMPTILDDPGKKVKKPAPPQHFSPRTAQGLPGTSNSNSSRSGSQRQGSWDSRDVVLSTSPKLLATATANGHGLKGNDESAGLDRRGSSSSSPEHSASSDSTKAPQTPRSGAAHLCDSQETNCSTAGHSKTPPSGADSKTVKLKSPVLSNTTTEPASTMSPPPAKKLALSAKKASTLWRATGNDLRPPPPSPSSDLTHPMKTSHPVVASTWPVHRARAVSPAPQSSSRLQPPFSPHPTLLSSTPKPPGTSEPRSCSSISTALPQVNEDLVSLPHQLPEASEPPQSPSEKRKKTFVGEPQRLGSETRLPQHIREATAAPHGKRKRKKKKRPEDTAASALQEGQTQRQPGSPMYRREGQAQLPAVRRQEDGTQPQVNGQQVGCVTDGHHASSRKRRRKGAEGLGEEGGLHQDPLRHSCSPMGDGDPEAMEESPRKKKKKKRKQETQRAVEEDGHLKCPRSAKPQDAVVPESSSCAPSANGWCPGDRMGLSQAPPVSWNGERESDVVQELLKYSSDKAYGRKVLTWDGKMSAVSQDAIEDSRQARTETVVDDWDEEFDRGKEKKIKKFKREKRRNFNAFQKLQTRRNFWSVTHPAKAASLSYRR
Method in brief: as §1

USP38 = biological target: T2, USP38 (UniProt Q8NB14)
T2 sequence (whole entry): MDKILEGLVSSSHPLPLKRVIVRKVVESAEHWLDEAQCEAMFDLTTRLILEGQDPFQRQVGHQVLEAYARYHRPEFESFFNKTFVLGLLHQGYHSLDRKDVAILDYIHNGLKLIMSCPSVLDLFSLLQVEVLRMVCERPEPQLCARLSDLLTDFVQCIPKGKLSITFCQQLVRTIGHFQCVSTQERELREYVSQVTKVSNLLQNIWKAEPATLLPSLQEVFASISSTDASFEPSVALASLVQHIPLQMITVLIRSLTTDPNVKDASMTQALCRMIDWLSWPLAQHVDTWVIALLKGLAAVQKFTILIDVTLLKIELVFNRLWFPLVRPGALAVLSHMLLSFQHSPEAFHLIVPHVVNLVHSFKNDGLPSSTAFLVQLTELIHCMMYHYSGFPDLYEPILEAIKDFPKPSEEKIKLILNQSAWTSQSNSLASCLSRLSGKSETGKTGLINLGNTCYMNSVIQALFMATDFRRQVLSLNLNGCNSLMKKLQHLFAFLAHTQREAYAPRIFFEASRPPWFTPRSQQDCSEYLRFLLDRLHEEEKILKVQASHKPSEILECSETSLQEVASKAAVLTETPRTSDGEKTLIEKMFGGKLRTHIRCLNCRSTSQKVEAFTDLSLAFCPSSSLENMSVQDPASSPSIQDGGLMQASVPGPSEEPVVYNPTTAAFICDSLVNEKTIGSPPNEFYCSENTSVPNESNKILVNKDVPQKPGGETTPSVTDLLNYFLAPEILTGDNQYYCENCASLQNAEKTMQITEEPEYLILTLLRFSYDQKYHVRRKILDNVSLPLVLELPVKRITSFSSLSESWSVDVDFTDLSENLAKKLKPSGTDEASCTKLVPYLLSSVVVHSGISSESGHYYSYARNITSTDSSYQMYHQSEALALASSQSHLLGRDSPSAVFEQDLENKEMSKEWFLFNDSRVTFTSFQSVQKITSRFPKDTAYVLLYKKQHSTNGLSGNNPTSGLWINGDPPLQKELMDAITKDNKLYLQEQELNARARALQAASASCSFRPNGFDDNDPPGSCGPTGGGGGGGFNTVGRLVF
Method in brief: as §1

USP39 = biological target: T3, USP39 (UniProt Q53GS9)
T3 sequence (whole entry): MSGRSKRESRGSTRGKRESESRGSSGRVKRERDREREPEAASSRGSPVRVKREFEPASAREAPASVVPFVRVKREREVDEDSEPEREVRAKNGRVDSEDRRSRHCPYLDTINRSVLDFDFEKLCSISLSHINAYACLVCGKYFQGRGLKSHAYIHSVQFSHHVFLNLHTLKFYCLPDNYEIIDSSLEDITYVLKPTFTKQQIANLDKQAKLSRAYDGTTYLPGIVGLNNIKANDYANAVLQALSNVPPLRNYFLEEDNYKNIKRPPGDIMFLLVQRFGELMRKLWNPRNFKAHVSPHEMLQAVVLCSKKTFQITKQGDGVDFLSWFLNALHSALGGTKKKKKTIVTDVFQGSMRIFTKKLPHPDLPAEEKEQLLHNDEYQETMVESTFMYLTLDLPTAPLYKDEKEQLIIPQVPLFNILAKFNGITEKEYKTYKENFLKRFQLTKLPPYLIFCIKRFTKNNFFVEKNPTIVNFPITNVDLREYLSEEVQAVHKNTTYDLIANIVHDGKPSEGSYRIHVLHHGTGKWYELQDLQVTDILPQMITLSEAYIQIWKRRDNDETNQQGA
Method in brief: as §1

USP4 = biological target: T4, USP4 (UniProt Q13107)
T4 sequence (whole entry): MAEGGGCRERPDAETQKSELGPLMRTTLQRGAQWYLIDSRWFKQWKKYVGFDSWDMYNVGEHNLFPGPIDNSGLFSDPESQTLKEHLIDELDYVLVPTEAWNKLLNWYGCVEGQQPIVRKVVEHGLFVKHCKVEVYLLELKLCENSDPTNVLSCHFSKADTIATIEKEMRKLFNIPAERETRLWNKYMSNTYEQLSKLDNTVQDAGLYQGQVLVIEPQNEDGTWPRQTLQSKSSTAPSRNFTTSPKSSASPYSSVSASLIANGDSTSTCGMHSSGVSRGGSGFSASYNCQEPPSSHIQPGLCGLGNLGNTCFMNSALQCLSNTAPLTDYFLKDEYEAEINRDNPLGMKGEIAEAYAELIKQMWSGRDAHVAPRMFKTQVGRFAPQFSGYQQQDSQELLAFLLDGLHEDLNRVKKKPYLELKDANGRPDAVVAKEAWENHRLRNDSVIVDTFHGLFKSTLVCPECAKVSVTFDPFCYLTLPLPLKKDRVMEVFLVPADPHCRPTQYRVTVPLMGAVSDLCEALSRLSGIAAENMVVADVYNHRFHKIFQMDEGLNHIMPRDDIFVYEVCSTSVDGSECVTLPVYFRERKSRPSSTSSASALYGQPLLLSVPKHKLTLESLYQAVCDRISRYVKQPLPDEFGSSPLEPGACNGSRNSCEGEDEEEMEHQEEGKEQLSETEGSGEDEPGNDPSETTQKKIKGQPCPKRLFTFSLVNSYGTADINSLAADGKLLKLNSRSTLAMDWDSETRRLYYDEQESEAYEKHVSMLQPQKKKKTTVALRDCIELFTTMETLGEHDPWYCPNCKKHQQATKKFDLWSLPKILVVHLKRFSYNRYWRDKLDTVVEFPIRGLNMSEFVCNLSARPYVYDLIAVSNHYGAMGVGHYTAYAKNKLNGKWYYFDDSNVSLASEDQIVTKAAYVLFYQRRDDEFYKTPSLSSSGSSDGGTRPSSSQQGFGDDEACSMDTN
Method in brief: as §1

Measured: log2 ratio of Biotin-Ahx-Ub-VS probe labelling

O=C(CCl)Nc1ccc(N2CCCC2=O)cc1
inactive: USP34 0.0377 | USP36 0.2 | USP38 0.147 | USP39 -0.106 | USP4 0.0532
